Experimental data: article PMC8769072, “Proteome‐scale mapping of binding sites in the unstructured regions of the human proteome” (Molecular Systems Biology, 2022)

B1: YLPM1, P49750 (peptide)
chain: GSIVRPSAPPARSSVP
B2: MEX3B, Q6ZN04 (peptide)
chain: SASSSASSSASSSSVV
B3: ZFHX4, Q86UP3 (peptide)
chain: PSAPPQVQLPVSLDLP
B4: TACC2, O95359 (peptide)
chain: PSAAEHIVSPSAPAGD
B5: ARNTL2, Q8WYA1 (peptide)
chain: SAMSVPGMSTGTVLGA
B6: HIPK2, Q9H2X6 (peptide)
chain: AASTSVTAGWGDVASS
B7: PHC3, Q8NDX5 (peptide)
chain: MDTEPNPGTSSVSTTT
B8: NXF1, Q9UBU9 (peptide)
chain: AMPAPTPSSSPVPTLS
B9: MARK1, Q9P0L2 (peptide)
chain: MSVSSISSAGSSVASA
B10: KAT6A, Q92794 (peptide)
chain: DVPSVSDHSQQVVDSG
B11: MGAM2, Q2M2H8 (peptide)
chain: DSTVHTSATAPTYIAN
B12: TET1, Q8NFU7 (peptide)
chain: SLMPSAPHPVKEASPG
B13: RTTN, Q86VV8 (peptide)
chain: DAASSSGSSSHAHVNS
B14: AHNAK2, Q8IVF2 (peptide)
chain: VSAPGRSIEASVDVPA
B15: ING3, Q9NXR8 (peptide)
chain: SSSSSLSSASSSSTVV
B16: SALL1, Q9NSC2 (peptide)
chain: SGMVTNSVPTASSSVL
B17: ATOH8, Q96SQ7 (peptide)
chain: APSAPPAPPAPPESTV
B18: PRDM2, Q13029 (peptide)
chain: SSSSPSPPPLSAISSV
B19: SPTBN4, Q9H254 (peptide)
chain: EHAEIARWGQTLPTTS
B20: KMT2D, O14686 (peptide)
chain: KPSAPPAPELNNSLHP
B21: SUFU, Q9UMX1 (peptide)
chain: GPTAPPAPGPTAPPAF
B22: SRCAP, Q6ZRS2 (peptide)
chain: NLSLTPSAPSLTLEAG
B23: CDH3, P22223 (peptide)
chain: ANTDPTAPPYDTLLVF
B24: ANTXR1, Q9H6X2 (peptide)
chain: PSAPTPPIPSPPSTLP
B25: PKNOX2, Q96KN3 (peptide)
chain: VPSAPIDPQAQLEADK
B26: TSC22D2, O75157 (peptide)
chain: PSVPSVSTTSVTMPNV
B27: ZFP36, P26651 (peptide)
chain: LAGPSLSSSSFSPSSS
B28: SAMD4A, Q9UPU9 (peptide)
chain: SSVPTTINTIGTSTST
B29: BSN, Q9UPA5 (peptide)
chain: HDATASSSSAAATVRA
B30: SS18, Q15532 (peptide)
chain: MPSSSHGSMGGYNHSV
B31: LRRFIP1, Q32MZ4 (peptide)
chain: EEQAGTVASAPLGHSD
B32: BSN, Q9UPA5 (peptide)
chain: DASSQTRMVHASASTS
B33: SYNE2, Q8WXH0 (peptide)
chain: DRASSSSGTIVQEAYG
B34: POM121, Q96HA1 (peptide)
chain: SFGINVATPGSSTTTG
B35: NPIPA3, F8WFD2 (peptide)
chain: EALLTPLPPSAPPSVD
B36: GGA3, Q9NZ52 (peptide)
chain: DAPLLQPSAPSSSSSQ
B37: KIAA0408, Q6ZU52 (peptide)
chain: HVSNDASSSVAESSSP
B38: ESR1, P03372 (peptide)
chain: QSHLATAGSTSSHSLQ
B39: SIX4, Q9UIU6 (peptide)
chain: LSNSESKATSSLMMLD
B40: SSFA2, P28290 (peptide)
chain: LTPTAPSRTGSVQTPP
B41: MAGEE1, Q9HCI5 (peptide)
chain: AYEGPSTSVVPTPDEG
B42: GPRC5B, Q9NZH0 (peptide)
chain: EMAVVLNGGTIPTAPP
B43: EPHA2, P29317 (peptide)
chain: LPSTSGSEGVPFRTVS
B44: UBAP1, Q9NZ09 (peptide)
chain: VPNMPSAPQAYSELQM
B45: SP4, Q02446 (peptide)
chain: STMPESPSSSTTATTT
B46: CHD7, Q9P2D1 (peptide)
chain: PTAPPLQPHPGLHHQS
B47: GRM1, Q13255 (peptide)
chain: ASGSSVPSSPVSESVL
B48: DENND1A, Q8TEH3 (peptide)
chain: PTLQPSAPQQARDPFE
B49: MAP3K1, Q13233 (peptide)
chain: GPSSSTTTTTTTTEQP
B50: CBX6, O95503 (peptide)
chain: LLPETVSPSAPSWREP
B51: GUCY1B2, O75343 (peptide)
chain: VQPSAPEHSSLASWLL
B52: ABHD12, Q8N2K0 (peptide)
chain: VALEHERAAAAGSSSS
B53: WBP1, Q96G27 (peptide)
chain: PLTASSEQTAASSSSS
B54: SAP130, Q9H0E3 (peptide)
chain: TVPSHSSHATAVTTSN
B55: KLF12, Q9Y4X4 (peptide)
chain: TVITSVSSASSSSTVL
B56: ARAP2, Q8WZ64 (peptide)
chain: SGSVQTSSPPQLETVR
B57: ATP10D, Q9P241 (peptide)
chain: GAMAVTANPPSNPYWI
B58: BEST1, O76090 (peptide)
chain: PLEPSAPSKLHSVTGI
B59: GPR179, Q6PRD1 (peptide)
chain: SLQNQQNAHTSRMLQV
B60: CCDC168, Q8NDH2 (peptide)
chain: LSRTFLSIPSAPPLYL
B61: PIP4P1, Q86T03 (peptide)
chain: AGPGGGLTPSAPPYGA
B62: TTLL5, Q6EMB2 (peptide)
chain: MPIVMARDLEETASSS

Sequence of TSG101 1-145, Q99816 (Q99816 1-145): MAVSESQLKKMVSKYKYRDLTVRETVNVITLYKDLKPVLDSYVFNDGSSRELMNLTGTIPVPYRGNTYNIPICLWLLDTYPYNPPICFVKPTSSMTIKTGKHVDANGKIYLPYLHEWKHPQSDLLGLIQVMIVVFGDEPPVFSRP
Sequence of USP7 53-206, Q93009 (Q93009 53-206): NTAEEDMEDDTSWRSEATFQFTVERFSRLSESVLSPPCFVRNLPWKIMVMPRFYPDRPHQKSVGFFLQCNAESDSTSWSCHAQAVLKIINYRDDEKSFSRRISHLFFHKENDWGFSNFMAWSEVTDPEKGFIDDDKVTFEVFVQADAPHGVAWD

Binder	selected by phage display (TSG101 1-145, Q99816)	selected by phage display (USP7 53-206, Q93009)
B1	confidence 2 (active)	–
B2	–	confidence 4 (active)
B3	confidence 2 (active)	–
B4	confidence 2 (active)	–
B5	–	confidence 2 (active)
B6	–	confidence 2 (active)
B7	–	confidence 2 (active)
B8	–	confidence 2 (active)
B9	–	confidence 3 (active)
B10	–	confidence 3 (active)
B11	confidence 3 (active)	–
B12	confidence 3 (active)	–
B13	–	confidence 3 (active)
B14	–	confidence 2 (active)
B15	–	confidence 2 (active)
B16	–	confidence 4 (active)
B17	confidence 3 (active)	–
B18	–	confidence 2 (active)
B19	–	confidence 2 (active)
B20	confidence 3 (active)	–
B21	confidence 2 (active)	–

Binder	selected by phage display (TSG101 1-145, Q99816)	selected by phage display (USP7 53-206, Q93009)
B22	confidence 3 (active)	–
B23	confidence 2 (active)	–
B24	confidence 2 (active)	–
B25	confidence 2 (active)	–
B26	–	confidence 4 (active)
B27	–	confidence 2 (active)
B28	–	confidence 2 (active)
B29	–	confidence 4 (active)
B30	–	confidence 2 (active)
B31	confidence 4 (active)	–
B32	–	confidence 3 (active)
B33	–	confidence 2 (active)
B34	–	confidence 3 (active)
B35	confidence 3 (active)	–
B36	confidence 2 (active)	–
B37	–	confidence 3 (active)
B38	–	confidence 3 (active)
B39	–	confidence 2 (active)
B40	confidence 4 (active)	–
B41	–	confidence 4 (active)
B42	confidence 4 (active)	–

Binder	selected by phage display (TSG101 1-145, Q99816)	selected by phage display (USP7 53-206, Q93009)
B43	–	confidence 2 (active)
B44	confidence 3 (active)	–
B45	–	confidence 3 (active)
B46	confidence 4 (active)	–
B47	–	confidence 4 (active)
B48	confidence 2 (active)	–
B49	–	confidence 3 (active)
B50	confidence 3 (active)	–
B51	confidence 4 (active)	–
B52	–	confidence 3 (active)
B53	–	confidence 2 (active)
B54	–	confidence 4 (active)
B55	–	confidence 4 (active)
B56	–	confidence 2 (active)
B57	confidence 2 (active)	–
B58	confidence 3 (active)	–
B59	–	confidence 2 (active)
B60	confidence 2 (active)	–
B61	confidence 3 (active)	–
B62	–	confidence 3 (active)
